Measured values: PubChem BioAssay (NCI)
About 83,000 compounds went through this panel and 20% of them were active in at least one assay; those are over-represented in the sample as a whole.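 Treatment: one concentration, 48 hours, 96-well format. Scoring: percent growth, with anything below 10 considered active.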 Values without a mark were called inactive. Active and inactive are the calls of the source.

What follows are molecules tested on KM12 colon (assay: NCI-60 one-dose screen, 48 h (100 = growth as untreated, 0 = no growth, -100 = all killed)). Settings: 10 µM unless noted.
`O=C(Cn1c2ccccc2c2ccncc21)N/N=C/c1c[nH]c2ccccc12` was tested, and the growth was 60.5%. With `Cc1ccc(-c2nc3c(N=Nc4ccc(S(N)(=O)=O)cc4)c(N)nn3c(N)c2C#N)cc1` the growth was 29.2%. `O=C(Nc1ccccc1Cl)c1c[nH]c(=O)c(-c2ccc(N3CCCOC4(CC4)C3)cc2)c1` gave a growth of 74.3%. With `OC(COc1ccccc1Cl)CN1CCN(c2ccc(Cl)cc2)CC1` (stereo unspecified) the growth was 100%. For `Nc1nccc2c1ccn2-c1ccc(NC(=O)Nc2cccc(C(F)(F)F)c2)cc1`, the growth was 75.1%. `O=C(Nc1ccc(-n2ccc3c(NC(=O)c4ccccc4)nccc32)cc1)Nc1cccc(C(F)(F)F)c1` gave a growth of 11.2%. Work on `O=C1C(Cl)=C(Nc2ccccc2)C(=O)C(Cl)=C1Nc1ccccc1` yielded a growth of 116%. `CC(=O)Nc1ccc([I+]c2ccc([N+](=O)[O-])cc2)cc1` gave a growth of 104%. `CCN1CCN(Cc2ccc(NC(=O)Nc3cccc(-n4ccc5c(NC(=O)c6ccccc6)nccc54)c3)cc2C(F)(F)F)CC1` was tested, and the growth was 53.1%. In the case of `O=C(Nc1cccc(-n2ccc3c(NC(=O)c4ccccc4)nccc32)c1)c1cccc(C(F)(F)F)c1`, the growth is reported as -3.3% (active). Molecule `CC(=O)N[C@@H](CNC(=O)c1cc(NC(=O)c2cc(NC(=O)c3cc(NC(=O)c4nccn4C)cn3C)cn2C)cn1C)CC(=O)Nc1cn(C)c(C(=O)Nc2cc(C(=O)Nc3cc(C(=O)Nc4cc(C(=O)NCCCN(C)CCCNC(=O)c5cccc(C(=O)O)c5)n(C)c4)n(C)c3)n(C)c2)n1` has a growth of 42.6%.
